Here are results for seven compounds from ChEMBL document CHEMBL1961873, “Compounds: GSK PKIS; Assays: Nanosyn kinase panel” (2012).

In general, inhibition refers to the relative decrease from the control value, in per cent.

In assay [1] the target is T1, Aurora kinase A (Homo sapiens) (UniProt O14965).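 Further: values are mean percent inhibition.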
T1 sequence (whole entry): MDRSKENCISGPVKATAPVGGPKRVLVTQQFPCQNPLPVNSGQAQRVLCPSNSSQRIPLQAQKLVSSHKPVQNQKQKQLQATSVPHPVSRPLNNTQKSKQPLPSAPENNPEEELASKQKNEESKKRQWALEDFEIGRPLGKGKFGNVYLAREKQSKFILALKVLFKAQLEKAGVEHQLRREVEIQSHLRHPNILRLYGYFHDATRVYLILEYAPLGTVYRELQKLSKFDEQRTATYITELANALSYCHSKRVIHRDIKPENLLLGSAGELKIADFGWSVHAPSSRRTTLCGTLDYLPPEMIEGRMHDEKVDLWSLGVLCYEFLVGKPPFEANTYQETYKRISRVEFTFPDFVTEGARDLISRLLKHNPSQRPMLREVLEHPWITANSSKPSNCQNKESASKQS
The settings on record: at 1 µM.

Assay [2] has as its target Aurora kinase B (Homo sapiens) (UniProt Q96GD4). The settings on record: at 0.1 µM.
Assay [3] has the same target. The settings on record: at 1 µM.
In assay [4] the target is T2, Aurora kinase C (Homo sapiens) (UniProt Q9UQB9).
T2 sequence (whole entry): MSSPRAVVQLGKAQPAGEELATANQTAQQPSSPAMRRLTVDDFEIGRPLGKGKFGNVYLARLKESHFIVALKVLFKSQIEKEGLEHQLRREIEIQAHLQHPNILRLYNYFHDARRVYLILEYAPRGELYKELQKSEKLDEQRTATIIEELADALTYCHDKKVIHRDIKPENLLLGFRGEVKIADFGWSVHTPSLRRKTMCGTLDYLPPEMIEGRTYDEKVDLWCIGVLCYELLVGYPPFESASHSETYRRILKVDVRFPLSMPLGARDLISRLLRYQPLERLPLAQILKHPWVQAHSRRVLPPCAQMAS
The conditions noted are these: at 0.1 µM.

The target of assay [5] is T2, Aurora kinase C (Homo sapiens). The settings on record: at 1 µM.
Assay [6] addresses Serine/threonine-protein kinase 10 (Homo sapiens) (UniProt O94804). The conditions noted are these: at 0.1 µM.
The target is the same in assay [7]. The conditions noted are these: at 1 µM.
Assay [8] addresses T3, Mitogen-activated protein kinase kinase kinase kinase 2 (Homo sapiens) (UniProt Q12851).
T3 sequence (whole entry): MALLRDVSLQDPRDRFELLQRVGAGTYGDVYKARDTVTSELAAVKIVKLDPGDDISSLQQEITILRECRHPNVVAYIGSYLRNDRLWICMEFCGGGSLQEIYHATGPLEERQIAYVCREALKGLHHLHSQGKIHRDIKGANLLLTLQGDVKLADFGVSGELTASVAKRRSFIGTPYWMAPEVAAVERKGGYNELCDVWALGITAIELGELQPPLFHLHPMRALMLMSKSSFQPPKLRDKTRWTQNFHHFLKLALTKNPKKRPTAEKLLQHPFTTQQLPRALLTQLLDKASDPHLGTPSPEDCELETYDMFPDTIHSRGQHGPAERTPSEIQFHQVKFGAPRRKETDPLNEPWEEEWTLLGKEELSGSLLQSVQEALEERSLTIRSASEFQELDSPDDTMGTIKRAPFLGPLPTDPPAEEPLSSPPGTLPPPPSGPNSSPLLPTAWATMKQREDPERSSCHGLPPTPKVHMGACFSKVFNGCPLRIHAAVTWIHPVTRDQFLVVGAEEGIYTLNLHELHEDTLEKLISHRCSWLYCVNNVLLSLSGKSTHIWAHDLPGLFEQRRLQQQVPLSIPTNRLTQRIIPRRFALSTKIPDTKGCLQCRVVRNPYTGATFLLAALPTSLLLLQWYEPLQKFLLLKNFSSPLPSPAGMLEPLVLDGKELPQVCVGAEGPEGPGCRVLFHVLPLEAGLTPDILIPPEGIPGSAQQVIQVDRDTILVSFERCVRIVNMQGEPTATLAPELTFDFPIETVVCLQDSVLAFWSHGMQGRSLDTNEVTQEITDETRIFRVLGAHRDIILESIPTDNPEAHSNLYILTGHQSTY
The conditions noted are these: at 0.1 µM.

In assay [9] the target is T3, Mitogen-activated protein kinase kinase kinase kinase 2 (Homo sapiens). The conditions noted are these: at 1 µM.
The target in assay [10] is Mitogen-activated protein kinase kinase kinase kinase 4 (Homo sapiens) (UniProt O95819). The conditions noted are these: at 0.1 µM.
Assay [11] has the same target. The settings on record: at 1 µM.
For assay [12], the target named is Dual specificity mitogen-activated protein kinase kinase 1 (Homo sapiens) (UniProt Q02750). The conditions noted are these: at 0.1 µM.
Assay [13] shares this target. The settings on record: at 1 µM.
Assay [14] addresses Misshapen-like kinase 1 (Homo sapiens) (UniProt Q8N4C8). The conditions noted are these: at 0.1 µM.
Assay [15] has the same target. The settings on record: at 1 µM.
In assay [16] the target is T4, Serine/threonine-protein kinase 4 (Homo sapiens) (UniProt Q13043).
T4 sequence (whole entry): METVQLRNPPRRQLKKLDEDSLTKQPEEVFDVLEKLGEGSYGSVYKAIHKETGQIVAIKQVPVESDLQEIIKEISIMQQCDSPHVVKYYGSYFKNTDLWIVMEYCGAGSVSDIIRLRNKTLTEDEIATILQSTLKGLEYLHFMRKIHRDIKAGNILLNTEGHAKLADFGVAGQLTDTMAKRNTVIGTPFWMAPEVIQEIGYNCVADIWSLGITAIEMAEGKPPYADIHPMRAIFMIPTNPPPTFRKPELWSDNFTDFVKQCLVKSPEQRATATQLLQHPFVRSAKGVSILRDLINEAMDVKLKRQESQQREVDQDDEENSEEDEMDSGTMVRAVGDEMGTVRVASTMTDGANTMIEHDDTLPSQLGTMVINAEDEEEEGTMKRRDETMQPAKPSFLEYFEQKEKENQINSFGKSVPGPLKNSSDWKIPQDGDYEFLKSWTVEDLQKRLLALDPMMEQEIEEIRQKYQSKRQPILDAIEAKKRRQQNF
The conditions noted are these: at 0.1 µM.

The target of assay [17] is T4, Serine/threonine-protein kinase 4 (Homo sapiens). The settings on record: at 1 µM.
The target in assay [18] is T5, Serine/threonine-protein kinase 3 (Homo sapiens) (UniProt Q13188).
T5 sequence (whole entry): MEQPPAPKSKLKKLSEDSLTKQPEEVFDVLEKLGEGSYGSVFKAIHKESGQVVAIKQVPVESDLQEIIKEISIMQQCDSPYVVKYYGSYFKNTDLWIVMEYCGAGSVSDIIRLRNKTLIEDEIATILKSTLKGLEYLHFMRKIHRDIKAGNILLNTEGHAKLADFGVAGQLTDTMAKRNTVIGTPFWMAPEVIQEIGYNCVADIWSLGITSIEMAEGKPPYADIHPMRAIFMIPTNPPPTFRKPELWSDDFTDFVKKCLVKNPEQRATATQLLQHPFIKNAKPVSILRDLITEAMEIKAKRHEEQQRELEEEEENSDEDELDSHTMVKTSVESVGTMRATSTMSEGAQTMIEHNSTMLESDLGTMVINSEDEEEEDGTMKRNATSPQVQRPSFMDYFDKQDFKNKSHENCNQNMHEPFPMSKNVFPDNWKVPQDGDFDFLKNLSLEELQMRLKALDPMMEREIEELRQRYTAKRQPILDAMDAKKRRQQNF
The settings on record: at 0.1 µM.

Assay [19] has as its target T5, Serine/threonine-protein kinase 3 (Homo sapiens). The settings on record: at 1 µM.
The target in assay [20] is Serine/threonine-protein kinase 26 (Homo sapiens) (UniProt Q9P289). The settings on record: at 0.1 µM.
Chain of Serine/threonine-protein kinase 26 (Homo sapiens) (Q9P289 2-416 limits assumed): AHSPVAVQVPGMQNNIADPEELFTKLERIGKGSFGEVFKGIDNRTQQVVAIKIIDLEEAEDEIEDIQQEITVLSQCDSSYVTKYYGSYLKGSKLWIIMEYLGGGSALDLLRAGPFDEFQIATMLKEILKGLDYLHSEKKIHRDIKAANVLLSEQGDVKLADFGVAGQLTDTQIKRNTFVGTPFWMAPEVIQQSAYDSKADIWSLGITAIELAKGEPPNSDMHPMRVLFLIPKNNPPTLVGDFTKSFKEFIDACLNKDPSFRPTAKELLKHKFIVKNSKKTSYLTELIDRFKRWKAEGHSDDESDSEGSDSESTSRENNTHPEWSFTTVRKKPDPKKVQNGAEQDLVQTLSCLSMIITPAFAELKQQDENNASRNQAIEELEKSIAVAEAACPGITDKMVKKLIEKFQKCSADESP

Chain of Dual specificity mitogen-activated protein kinase kinase 1 (Homo sapiens) (Q02750 whole entry): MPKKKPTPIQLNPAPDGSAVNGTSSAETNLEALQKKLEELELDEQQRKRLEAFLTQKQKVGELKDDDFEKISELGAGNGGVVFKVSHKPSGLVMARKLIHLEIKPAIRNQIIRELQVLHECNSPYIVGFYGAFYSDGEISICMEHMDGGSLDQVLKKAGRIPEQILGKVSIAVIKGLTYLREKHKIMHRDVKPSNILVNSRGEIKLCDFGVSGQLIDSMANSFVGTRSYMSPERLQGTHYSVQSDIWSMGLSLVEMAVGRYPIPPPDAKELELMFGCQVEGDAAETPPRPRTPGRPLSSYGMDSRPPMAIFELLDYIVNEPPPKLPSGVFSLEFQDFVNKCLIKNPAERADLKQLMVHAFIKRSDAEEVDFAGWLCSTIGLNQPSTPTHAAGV
Chain of Serine/threonine-protein kinase 10 (Homo sapiens) (O94804 whole entry, looked up): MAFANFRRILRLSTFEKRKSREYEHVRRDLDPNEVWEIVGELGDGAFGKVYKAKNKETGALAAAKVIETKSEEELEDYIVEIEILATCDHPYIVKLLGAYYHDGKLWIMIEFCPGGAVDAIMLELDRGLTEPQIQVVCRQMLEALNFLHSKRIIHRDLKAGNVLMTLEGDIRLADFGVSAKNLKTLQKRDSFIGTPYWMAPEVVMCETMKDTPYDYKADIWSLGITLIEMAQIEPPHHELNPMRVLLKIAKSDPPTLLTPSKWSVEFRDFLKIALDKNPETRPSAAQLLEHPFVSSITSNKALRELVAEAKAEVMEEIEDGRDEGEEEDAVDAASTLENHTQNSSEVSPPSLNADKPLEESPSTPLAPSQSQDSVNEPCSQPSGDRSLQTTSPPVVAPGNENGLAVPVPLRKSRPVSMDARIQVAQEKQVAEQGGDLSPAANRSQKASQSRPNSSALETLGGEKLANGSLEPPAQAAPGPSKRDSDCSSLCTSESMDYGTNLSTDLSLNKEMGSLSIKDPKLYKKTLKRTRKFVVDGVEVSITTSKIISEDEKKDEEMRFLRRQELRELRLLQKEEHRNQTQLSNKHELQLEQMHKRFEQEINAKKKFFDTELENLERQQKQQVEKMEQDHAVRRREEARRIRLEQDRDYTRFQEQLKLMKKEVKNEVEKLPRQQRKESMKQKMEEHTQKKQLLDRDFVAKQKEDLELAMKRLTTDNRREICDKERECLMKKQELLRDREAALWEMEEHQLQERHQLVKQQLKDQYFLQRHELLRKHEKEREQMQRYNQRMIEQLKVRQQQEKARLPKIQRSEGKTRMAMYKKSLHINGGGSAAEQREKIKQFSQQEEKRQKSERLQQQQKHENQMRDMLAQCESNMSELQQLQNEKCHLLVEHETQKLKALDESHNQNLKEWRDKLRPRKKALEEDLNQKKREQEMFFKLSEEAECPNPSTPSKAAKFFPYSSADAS
Chain of Misshapen-like kinase 1 (Homo sapiens) (Q8N4C8 whole entry, looked up): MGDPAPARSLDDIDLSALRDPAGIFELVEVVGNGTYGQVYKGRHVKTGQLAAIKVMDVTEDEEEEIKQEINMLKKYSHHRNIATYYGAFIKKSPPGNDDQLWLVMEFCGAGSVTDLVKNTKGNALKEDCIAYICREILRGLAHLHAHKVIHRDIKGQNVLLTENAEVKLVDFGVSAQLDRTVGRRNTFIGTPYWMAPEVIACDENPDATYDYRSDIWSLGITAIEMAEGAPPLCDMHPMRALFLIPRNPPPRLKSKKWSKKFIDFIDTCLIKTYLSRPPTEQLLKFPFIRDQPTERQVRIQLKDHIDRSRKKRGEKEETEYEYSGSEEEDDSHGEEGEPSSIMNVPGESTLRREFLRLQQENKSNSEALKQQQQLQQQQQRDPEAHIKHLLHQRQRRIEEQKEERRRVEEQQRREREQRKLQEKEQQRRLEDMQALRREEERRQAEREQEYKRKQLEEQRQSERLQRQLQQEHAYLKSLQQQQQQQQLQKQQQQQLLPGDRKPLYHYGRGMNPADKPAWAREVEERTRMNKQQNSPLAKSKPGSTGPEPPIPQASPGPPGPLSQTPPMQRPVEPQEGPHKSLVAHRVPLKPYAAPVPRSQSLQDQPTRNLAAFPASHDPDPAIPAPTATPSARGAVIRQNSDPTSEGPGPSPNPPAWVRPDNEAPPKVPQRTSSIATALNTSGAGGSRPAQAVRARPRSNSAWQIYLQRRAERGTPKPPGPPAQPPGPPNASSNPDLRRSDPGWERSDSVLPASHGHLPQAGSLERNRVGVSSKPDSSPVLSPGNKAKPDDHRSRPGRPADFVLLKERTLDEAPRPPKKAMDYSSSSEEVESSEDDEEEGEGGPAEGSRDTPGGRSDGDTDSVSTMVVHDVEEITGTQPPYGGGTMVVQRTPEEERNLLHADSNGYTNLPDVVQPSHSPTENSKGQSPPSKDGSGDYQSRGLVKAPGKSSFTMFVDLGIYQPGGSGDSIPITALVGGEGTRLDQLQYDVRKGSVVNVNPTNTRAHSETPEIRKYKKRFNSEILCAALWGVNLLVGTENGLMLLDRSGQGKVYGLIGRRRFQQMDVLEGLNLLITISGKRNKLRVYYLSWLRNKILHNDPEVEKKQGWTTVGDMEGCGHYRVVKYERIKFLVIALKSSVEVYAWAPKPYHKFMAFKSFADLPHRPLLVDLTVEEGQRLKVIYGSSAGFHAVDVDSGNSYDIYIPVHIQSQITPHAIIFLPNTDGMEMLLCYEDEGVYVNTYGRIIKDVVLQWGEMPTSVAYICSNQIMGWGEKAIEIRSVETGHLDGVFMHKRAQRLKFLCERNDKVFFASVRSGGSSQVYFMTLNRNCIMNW
Chain of Aurora kinase B (Homo sapiens) (Q96GD4 whole entry): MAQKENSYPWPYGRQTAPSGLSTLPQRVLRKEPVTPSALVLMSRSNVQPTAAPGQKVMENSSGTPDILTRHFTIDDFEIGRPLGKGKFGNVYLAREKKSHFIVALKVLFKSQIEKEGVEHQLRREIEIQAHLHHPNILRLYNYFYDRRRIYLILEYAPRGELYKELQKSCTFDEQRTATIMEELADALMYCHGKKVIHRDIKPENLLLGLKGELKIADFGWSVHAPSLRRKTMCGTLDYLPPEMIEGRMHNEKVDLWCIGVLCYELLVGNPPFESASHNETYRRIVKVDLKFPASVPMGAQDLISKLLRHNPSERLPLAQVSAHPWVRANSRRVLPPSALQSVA
Chain of Mitogen-activated protein kinase kinase kinase kinase 4 (Homo sapiens) (O95819 2-1239 limits assumed): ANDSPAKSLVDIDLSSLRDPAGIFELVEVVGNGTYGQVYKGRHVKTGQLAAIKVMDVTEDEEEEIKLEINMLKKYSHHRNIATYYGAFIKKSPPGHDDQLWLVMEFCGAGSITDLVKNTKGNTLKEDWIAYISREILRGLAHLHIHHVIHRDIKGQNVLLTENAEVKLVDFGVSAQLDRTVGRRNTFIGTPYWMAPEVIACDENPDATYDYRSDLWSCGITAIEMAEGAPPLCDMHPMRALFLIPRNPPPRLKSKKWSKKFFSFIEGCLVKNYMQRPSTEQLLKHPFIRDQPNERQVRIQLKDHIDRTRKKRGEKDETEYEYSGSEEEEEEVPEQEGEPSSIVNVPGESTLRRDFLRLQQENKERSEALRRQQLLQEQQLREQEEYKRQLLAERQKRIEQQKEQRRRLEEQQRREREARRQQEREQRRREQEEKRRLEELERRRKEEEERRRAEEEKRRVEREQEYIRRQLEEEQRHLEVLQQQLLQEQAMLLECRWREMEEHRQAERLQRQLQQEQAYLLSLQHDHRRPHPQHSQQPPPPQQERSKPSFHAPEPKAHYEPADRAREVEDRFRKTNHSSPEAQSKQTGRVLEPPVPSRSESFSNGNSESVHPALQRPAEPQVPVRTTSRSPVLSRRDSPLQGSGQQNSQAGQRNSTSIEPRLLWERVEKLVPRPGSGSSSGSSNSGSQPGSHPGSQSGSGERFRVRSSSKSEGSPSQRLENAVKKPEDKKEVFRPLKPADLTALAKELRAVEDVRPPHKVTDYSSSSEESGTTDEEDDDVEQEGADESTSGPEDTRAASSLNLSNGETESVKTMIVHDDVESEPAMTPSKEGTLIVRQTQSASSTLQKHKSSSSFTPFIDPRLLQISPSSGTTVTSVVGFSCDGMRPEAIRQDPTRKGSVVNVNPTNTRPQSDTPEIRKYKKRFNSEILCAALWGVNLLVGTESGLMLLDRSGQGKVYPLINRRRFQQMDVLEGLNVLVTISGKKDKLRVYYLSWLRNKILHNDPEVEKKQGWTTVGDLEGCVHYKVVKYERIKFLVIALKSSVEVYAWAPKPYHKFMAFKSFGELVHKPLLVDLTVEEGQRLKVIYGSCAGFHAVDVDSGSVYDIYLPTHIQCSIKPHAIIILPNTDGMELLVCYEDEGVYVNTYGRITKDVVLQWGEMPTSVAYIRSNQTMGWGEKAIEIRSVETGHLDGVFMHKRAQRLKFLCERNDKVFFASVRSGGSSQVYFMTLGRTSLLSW

As for `NS(=O)(=O)c1ccc(Nc2cc(-c3cccc(O)c3)n[nH]2)cc1`, the inhibition in assay [1] came to 17.2%; in assay [2], 9.52%; in assay [3], 19.4%; in assay [4] it was 7.83%; in assay [5] it was 19.6%; in assay [6], 6.23%. Besides, the inhibition in assay [7] turned out to be 8.5%; in [8] it was 2.13%; in [9], 10.7%; in assay [10] it was 7.82%; in assay [11] it was 17.6%; in [12], 7.97%. Besides, the inhibition amounted to 5.67% in assay [13]; 8% in assay [14]; 18.6% in [15]; 9.01% in assay [16]; 16.1% in [17]; 8.2% in assay [18]. Further, the values for the inhibition in assay [19] and in assay [20] were 13.4% and -1.36%, respectively.

Consider `CC(C)c1ccc2c(c1)NC(=O)/C2=N/Nc1ccc(S(N)(=O)=O)cc1`, for which the inhibition in [1] is 8.05%; in assay [2] it was 1.3%; in assay [3] it was 7%; in [4] it was -4.39%; in assay [5] it was 6.7%; in [6] it was -0.47%. Also, the inhibition in assay [7] was determined as 2.14%; in [8] it was 2.41%; in assay [9], 2.01%; in [10], 12.8%; in [11], 62.3%; in assay [12] it was 0.83%. In addition, the inhibition was 1.72% in assay [13]; 10.1% in assay [14]; 48.9% in assay [15]; 1.52% in assay [16]; 11.2% in assay [17]; 1.12% in assay [18]. Further, the values for the inhibition in assay [19] and in assay [20] were 9.13% and -0.9%, respectively.

For `C[C@@H](Oc1cc(-n2cnc3ccc(OC[C@@H](O)CO)cc32)sc1C(N)=O)c1ccccc1Cl`, the inhibition was 2.13% in assay [1]; 0.7% in assay [2]; 1.36% in [3]; -1.38% in [4]; -2.42% in assay [5]; 48.1% in assay [6]. Moreover, the inhibition is 85.7% in assay [7]; 3.67% in assay [8]; 16.4% in [9]; -0.19% in [10]; 4.28% in assay [11]; -0.54% in assay [12]. Besides, the inhibition was 0.3% in [13]; -1.25% in assay [14]; 2.89% in assay [15]; 3.22% in assay [16]; 34.1% in assay [17]; 2.75% in assay [18]. Also, the inhibition in assay [19] is 25.7%; in assay [20] it was -0.27%.

`NS(=O)(=O)c1cccc(-c2cc3ccncc3cc2OCc2ccccc2)c1`: the inhibition in [1] is 16.9%; in assay [2], 7.33%; in assay [3] it was 17.9%; in assay [4], 8.37%; in [5], 12.4%; in assay [6] it was 8.31%. In addition, the inhibition in [7] stood at 10.8%; in [8], 3.01%; in [9], 10.2%; in assay [10], 7.44%; in assay [11], 11.1%; in assay [12], 5.91%. The inhibition was 5.86% in assay [13]; 7.3% in [14]; 13.4% in assay [15]; 8% in assay [16]; 11.9% in assay [17]; 7.94% in assay [18]. In addition, the figures for the inhibition in assay [19] and in assay [20] were 11% and -2.99%, respectively.

Take `Cc1cc(O)cc(C)c1/C=C/c1cncc(C(=O)N(C)C)c1`: the inhibition in assay [1] came to 13.3%; in assay [2], 7.28%; in assay [3], 14.7%; in [4], 3.08%; in [5], 2.63%; in [6], 3.87%. Besides, the inhibition amounted to 7.88% in assay [7]; 2.39% in [8]; 6.67% in [9]; 6.12% in [10]; 12.6% in assay [11]; 2.74% in [12]. The inhibition in assay [13] came out at 2.6%; in assay [14], 6.61%; in assay [15], 11.7%; in assay [16], 3.39%; in assay [17] it was 3.11%; in [18], 3.57%. Besides, the inhibition in assay [19] turned out to be 2.26%; in [20], 0.08%.

`CCCN1CCCC(c2ccc(Nc3nc(Nc4cc(F)ccc4C(N)=O)c4cc[nH]c4n3)c(OC)c2)C1` (stereo not given): the inhibition in assay [1] was 7.44%; in assay [2] it was -0.78%; in assay [3] it was 3.45%; in assay [4], -0.09%; in assay [5], 5.81%; in assay [6], 7.27%. In addition, the inhibition in [7] was 24.8%; in [8] it was 9.87%; in assay [9], 48.9%; in assay [10], 38.3%; in [11], 80.8%; in [12], 9.59%. For the same compound, the inhibition came to 33.4% in assay [13]; 28.3% in assay [14]; 71.7% in assay [15]; 10.2% in assay [16]; 41% in [17]; 6.09% in assay [18]. Moreover, the inhibition in assay [19] is 10.6%; in assay [20] it was -1.66%.

As to `Cc1cc(-c2ccccn2)cc(C)c1/C=C/c1cncc(-c2nn[nH]n2)c1`, the inhibition in assay [1] is 5.71%; in assay [2], 2.09%; in assay [3] it was 7.42%; in assay [4], 4.2%; in assay [5], 19.6%; in assay [6] it was 6.35%. Also, the inhibition in [7] was 13.7%; in assay [8] it was -1.16%; in [9] it was 3.53%; in [10] it was 2.48%; in assay [11] it was 13.5%; in assay [12] it was 3.04%. Also, the inhibition in [13] is 4.93%; in [14], 2.69%; in [15] it was 9.19%; in assay [16], 3.88%; in assay [17] it was 8.04%; in assay [18], 3.7%. In addition, the inhibition in assay [19] is 7.75%; in assay [20] it was -1.78%.
